According to PubChem BioAssay (NCI):
About 83,000 compounds went through this panel and 20% of them were active in at least one assay; those are over-represented in the sample as a whole.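 48-hour exposure, single concentration, 96-well plates; percent growth endpoint where 0 means no net growth. Active: below 10.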 A number with no mark means an inactive call. Calls of active or inactive are those of the source.

Legend:
Assay in all cases: NCI-60 one-dose screen, 48 h (100 = growth as untreated, 0 = no growth, -100 = all killed)
Conditions in all cases: 10 µM unless noted
NCI-H23 lung = test system: NCI-H23 lung
NCI-H226 lung = test system: NCI-H226 lung
NCI-H322M lung = test system: NCI-H322M lung
HOP-62 NSCLC = test system: HOP-62 NSCLC
HOP-92 NSCLC = test system: HOP-92 NSCLC
NCI-H522 lung = test system: NCI-H522 lung
A549/ATCC NSCLC = test system: A549/ATCC NSCLC
786-0 renal = test system: 786-0 renal
COLO 205 colon = test system: COLO 205 colon
DU-145 prostate = test system: DU-145 prostate
K-562 leukemia = test system: K-562 leukemia
MALME-3M melanoma = test system: MALME-3M melanoma
MDA-MB-231 breast = test system: MDA-MB-231 breast
RXF 393 renal = test system: RXF 393 renal
SF-268 CNS = test system: SF-268 CNS
SF-295 CNS = test system: SF-295 CNS
SF-539 CNS = test system: SF-539 CNS
UACC-257 melanoma = test system: UACC-257 melanoma
M14 melanoma = test system: M14 melanoma
NCI-H460 lung = test system: NCI-H460 lung

## CCN1CCN(CCNc2nccc(-c3c(-c4ccc(F)c(O)c4)nc4occn34)n2)S1(=O)=O
NCI-H23 lung
  growth: 14%
NCI-H226 lung
  growth: 6.71% (active)
NCI-H322M lung
  growth: 64.3%
HOP-62 NSCLC
  growth: 33.7%
HOP-92 NSCLC
  growth: 68.5%
NCI-H522 lung
  growth: -3.38% (active)
A549/ATCC NSCLC
  growth: 23%
786-0 renal
  growth: 56.7%
COLO 205 colon
  growth: 29%
DU-145 prostate
  growth: 26.8%
K-562 leukemia
  growth: 10.3%
MALME-3M melanoma
  growth: 26.4%
MDA-MB-231 breast
  growth: 73.2%
RXF 393 renal
  growth: 25.8%
SF-268 CNS
  growth: 28%
SF-295 CNS
  growth: 28.9%
SF-539 CNS
  growth: 75.9%
UACC-257 melanoma
  growth: 43.6%
M14 melanoma
  growth: 21.6%

## CCOC(=O)C1=C(CCl)N(C)C(=O)NC1c1ccc2c(c1)OCO2 (stereo unspecified)
NCI-H23 lung
  growth: 70.7%
NCI-H226 lung
  growth: 77%
NCI-H322M lung
  growth: 85%
HOP-62 NSCLC
  growth: 74.7%
HOP-92 NSCLC
  growth: 53.9%
NCI-H522 lung
  growth: 32.7%
A549/ATCC NSCLC
  growth: 87.5%
786-0 renal
  growth: 53.9%
COLO 205 colon
  growth: 69.1%
DU-145 prostate
  growth: 33.4%
K-562 leukemia
  growth: 16.7%
MALME-3M melanoma
  growth: 65%
MDA-MB-231 breast
  growth: 65.3%
RXF 393 renal
  growth: 41.3%
SF-268 CNS
  growth: 91.6%
SF-295 CNS
  growth: 95.1%
SF-539 CNS
  growth: 32.5%
UACC-257 melanoma
  growth: 59.5%
M14 melanoma
  growth: 42.1%

## CCOC(=O)c1cnn(CC(C)O)c1NC(=O)NCc1ccccc1C(F)(F)F (stereo unspecified)
NCI-H23 lung
  growth: 98.8%
NCI-H226 lung
  growth: 104%
NCI-H322M lung
  growth: 97.5%
HOP-62 NSCLC
  growth: 102%
HOP-92 NSCLC
  growth: 84.5%
NCI-H522 lung
  growth: 60.8%
A549/ATCC NSCLC
  growth: 82.1%
786-0 renal
  growth: 93.8%
COLO 205 colon
  growth: 112%
DU-145 prostate
  growth: 105%
K-562 leukemia
  growth: 86.3%
MALME-3M melanoma
  growth: 101%
MDA-MB-231 breast
  growth: 105%
RXF 393 renal
  growth: 111%
SF-268 CNS
  growth: 101%
SF-295 CNS
  growth: 92.6%
SF-539 CNS
  growth: 98.3%
UACC-257 melanoma
  growth: 89.7%
M14 melanoma
  growth: 88.6%

## CCN(CC)CCOc1ccc2c(-c3ccccc3)c(-c3ccc(OC)cc3)c(=O)oc2c1
NCI-H23 lung
  growth: 70.3%
NCI-H226 lung
  growth: 85.2%
NCI-H322M lung
  growth: 122%
HOP-62 NSCLC
  growth: 95%
NCI-H460 lung
  growth: 57.4%
HOP-92 NSCLC
  growth: 63.9%
A549/ATCC NSCLC
  growth: 70.6%
786-0 renal
  growth: 65.9%
COLO 205 colon
  growth: -38.8% (active)
DU-145 prostate
  growth: 95.6%
K-562 leukemia
  growth: 25%
MALME-3M melanoma
  growth: 83%
MDA-MB-231 breast
  growth: 67.3%
RXF 393 renal
  growth: 50.9%
SF-268 CNS
  growth: 89.8%
SF-295 CNS
  growth: 62.9%
SF-539 CNS
  growth: 58.7%
UACC-257 melanoma
  growth: 18.1%
M14 melanoma
  growth: -7.02% (active)
